The record followed here is PMC5700166.

What all share (assay): protein-binding microarray (PBM); PBM: ~300 nM protein, 6 mM HEPES pH 7.8, 80 mM KCl, 0.5 mM EDTA, 0.5 mM EGTA, 6% glycerol, 35 ng/ul poly-dIdC, 1% milk, 1 h, room temperature; Ap Aiptasia and Nv Nematostella (sea anemones) / Co Capsaspora / Aq Amphimedon (sponge) / Dm Drosophila / Hu human; RHD is the Rel homology domain; high values mean tight binding
Common to all, as to conditions: dsDNA, one strand shown

Experiment [1] deals with T1, GST-Ap-NF-kB RHD (Exaiptasia pallida (Aiptasia), UniProt A0A913YAJ5 2-422).
T1 sequence: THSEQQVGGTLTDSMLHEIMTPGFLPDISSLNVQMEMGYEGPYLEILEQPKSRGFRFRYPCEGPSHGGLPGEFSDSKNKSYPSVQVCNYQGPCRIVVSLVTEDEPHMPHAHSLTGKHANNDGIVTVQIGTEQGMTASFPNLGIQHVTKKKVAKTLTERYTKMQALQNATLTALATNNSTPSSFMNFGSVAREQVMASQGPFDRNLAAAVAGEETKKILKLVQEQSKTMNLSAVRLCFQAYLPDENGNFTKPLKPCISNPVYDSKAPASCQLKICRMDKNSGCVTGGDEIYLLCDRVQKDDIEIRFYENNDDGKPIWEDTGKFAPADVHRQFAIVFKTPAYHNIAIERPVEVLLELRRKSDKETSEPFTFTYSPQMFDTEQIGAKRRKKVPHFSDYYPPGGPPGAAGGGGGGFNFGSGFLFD

Experiment [2] deals with T2, GST-Nv-NF-kB (Cys allele) (Nematostella vectensis, UniProt E5G601 2-411).
T2 sequence: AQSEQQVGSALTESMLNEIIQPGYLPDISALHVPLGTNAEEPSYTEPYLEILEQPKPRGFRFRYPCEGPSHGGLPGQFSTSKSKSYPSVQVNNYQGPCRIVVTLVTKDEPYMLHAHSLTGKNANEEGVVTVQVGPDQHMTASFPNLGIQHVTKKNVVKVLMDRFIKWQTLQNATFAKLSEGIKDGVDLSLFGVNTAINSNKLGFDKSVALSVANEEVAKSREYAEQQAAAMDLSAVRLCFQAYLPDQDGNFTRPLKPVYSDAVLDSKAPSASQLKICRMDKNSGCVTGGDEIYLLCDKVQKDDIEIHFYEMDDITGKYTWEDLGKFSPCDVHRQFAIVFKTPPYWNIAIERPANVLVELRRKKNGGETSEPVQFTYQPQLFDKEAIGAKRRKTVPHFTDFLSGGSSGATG

For experiment [3], the target named is T3, GST-Nv-NF-kB (Ser allele) (Nematostella vectensis, UniProt A7UNT2 2-411).
T3 sequence: T2 sequence with Q21R, C66S, S207N, E215Q, V217A, E225K, A268E, D399E

Experiment [4] concerns the target T4, GST-Co-NF-kB (Capsaspora owczarzaki, UniProt F1ARL5 200-546).
T4 sequence: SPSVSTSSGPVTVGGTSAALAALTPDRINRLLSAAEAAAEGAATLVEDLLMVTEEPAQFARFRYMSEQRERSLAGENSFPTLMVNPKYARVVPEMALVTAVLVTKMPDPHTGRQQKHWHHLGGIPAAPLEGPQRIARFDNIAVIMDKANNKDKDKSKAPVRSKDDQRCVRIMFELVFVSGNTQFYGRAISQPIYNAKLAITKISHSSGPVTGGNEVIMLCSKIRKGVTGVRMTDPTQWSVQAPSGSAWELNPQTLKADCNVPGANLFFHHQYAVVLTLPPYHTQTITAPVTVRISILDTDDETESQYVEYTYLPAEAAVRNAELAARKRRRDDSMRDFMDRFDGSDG

The target in experiment [5] is T5, GST-Dm-Relish (Drosophila melanogaster, UniProt Q94527 99-473).
T5 sequence: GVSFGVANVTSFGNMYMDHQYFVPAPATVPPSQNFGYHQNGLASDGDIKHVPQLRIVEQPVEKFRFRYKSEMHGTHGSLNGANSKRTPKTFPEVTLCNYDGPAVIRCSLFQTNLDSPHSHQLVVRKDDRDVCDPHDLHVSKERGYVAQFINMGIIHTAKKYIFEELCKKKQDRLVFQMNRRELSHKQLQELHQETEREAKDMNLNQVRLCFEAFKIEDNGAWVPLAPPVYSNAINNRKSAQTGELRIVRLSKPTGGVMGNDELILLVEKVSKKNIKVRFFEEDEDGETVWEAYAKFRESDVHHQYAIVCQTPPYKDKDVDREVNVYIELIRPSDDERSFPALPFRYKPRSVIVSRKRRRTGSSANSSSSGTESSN

Experiment [6] addresses T6, GST-Aq-NF-kB (Amphimedon queenslandica, UniProt A9Y5G7 2-389).
T6 sequence: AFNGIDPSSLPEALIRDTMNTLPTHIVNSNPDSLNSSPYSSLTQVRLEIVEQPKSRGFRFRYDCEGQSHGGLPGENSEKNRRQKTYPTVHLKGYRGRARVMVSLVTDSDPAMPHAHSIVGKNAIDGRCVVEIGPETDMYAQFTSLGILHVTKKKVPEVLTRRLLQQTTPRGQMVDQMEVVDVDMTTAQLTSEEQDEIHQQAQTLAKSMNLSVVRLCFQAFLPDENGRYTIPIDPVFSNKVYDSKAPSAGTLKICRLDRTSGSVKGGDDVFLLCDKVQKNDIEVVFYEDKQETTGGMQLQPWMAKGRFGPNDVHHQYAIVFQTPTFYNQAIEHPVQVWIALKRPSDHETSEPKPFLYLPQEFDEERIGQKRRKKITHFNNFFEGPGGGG

Changes are numbered by the printed parent chain.

Regarding “CCGATTAACATCACTTTTTTCCCTGATGTTAATCGGGTCTTGATTCGCTTGACGCTGCTG”, the binding signal in experiment [1] worked out at 2.9 z-score; in experiment [2] it was 4.9 z-score; in experiment [3], 6.59 z-score; in experiment [4], 6.08 z-score; in experiment [5], 2.28 z-score; in experiment [6], 3.49 z-score.
With “CCGATTAACATCAACCAATCCCCTGATGTTAATCGGGTCTTGATTCGCTTGACGCTGCTG”, the binding signal in experiment [1] amounted to 5.19 z-score; in experiment [2] it was 5.28 z-score; in experiment [3], 6.6 z-score; in experiment [4], 2.16 z-score; in experiment [5], 2.29 z-score; in experiment [6] it was 3.86 z-score.
“CCGATTAACATCAATAAATTCCCTGATGTTAATCGGGTCTTGATTCGCTTGACGCTGCTG”: the binding signal in experiment [1] came out at 4.18 z-score; in experiment [2] it was 7.04 z-score; in experiment [3], 7.28 z-score; in experiment [4] it was 4.25 z-score; in experiment [5], 5.85 z-score; in experiment [6] it was 5.34 z-score.
Take “CCGATTAACATCAAATTTTTCCCTGATGTTAATCGGGTCTTGATTCGCTTGACGCTGCTG”: the binding signal came to 3.81 z-score in experiment [1]; 6.06 z-score in experiment [2]; 8.21 z-score in experiment [3]; 6.81 z-score in experiment [4]; 2.35 z-score in experiment [5]; 4.92 z-score in experiment [6].
As for “CCGATTAACATCAGCCCCCCCCCTGATGTTAATCGGGTCTTGATTCGCTTGACGCTGCTG”, the binding signal stood at 4.45 z-score in experiment [1]; 5.13 z-score in experiment [2]; 3.95 z-score in experiment [3]; 5.44 z-score in experiment [4]; 4.51 z-score in experiment [5]; 5.11 z-score in experiment [6].
For “CCGATTAACATCACCCCCACCCCTGATGTTAATCGGGTCTTGATTCGCTTGACGCTGCTG”, the binding signal came out at 3.49 z-score in experiment [1]; 2.96 z-score in experiment [2]; 1.75 z-score in experiment [3]; 4.43 z-score in experiment [4]; 3.84 z-score in experiment [5]; 3.33 z-score in experiment [6].
On to “CCGATTAACATCAATCCCCCCCATGATGTTAATCGGGTCTTGATTCGCTTGACGCTGCTG”, for which the binding signal in experiment [1] came to 7.7 z-score; in experiment [2], 5.57 z-score; in experiment [3], 4.56 z-score; in experiment [4], 6.68 z-score; in experiment [5], 5.46 z-score; in experiment [6], 4.81 z-score.
Regarding “CCGATTAACATCAGGGGAATGGATGATGTTAATCGGGTCTTGATTCGCTTGACGCTGCTG”, the binding signal in experiment [1] worked out at 5.2 z-score; in experiment [2], 5.95 z-score; in experiment [3] it was 7.13 z-score; in experiment [4] it was 3.65 z-score; in experiment [5], 1.71 z-score; in experiment [6], 4.07 z-score.
Consider “CCGATTAACATCAAAGTTTTCCCTGATGTTAATCGGGTCTTGATTCGCTTGACGCTGCTG”, for which the binding signal in experiment [1] was 4.37 z-score; in experiment [2], 6.15 z-score; in experiment [3], 7.61 z-score; in experiment [4], 6.07 z-score; in experiment [5], 2.47 z-score; in experiment [6], 4.93 z-score.
Take “CCGATTAACATCAGGGGATAATATGATGTTAATCGGGTCTTGATTCGCTTGACGCTGCTG”: the binding signal in experiment [1] is 5.41 z-score; in experiment [2] it was 5.47 z-score; in experiment [3] it was 7.02 z-score; in experiment [4], 5.65 z-score; in experiment [5], 2.58 z-score; in experiment [6], 4.59 z-score.
For the sequence “CCGATTAACATCAAATCCCCCCTTGATGTTAATCGGGTCTTGATTCGCTTGACGCTGCTG”, the binding signal in experiment [1] came to 8.14 z-score; in experiment [2], 6.82 z-score; in experiment [3], 7.98 z-score; in experiment [4], 6.62 z-score; in experiment [5] it was 7.95 z-score; in experiment [6] it was 6.8 z-score.
For the sequence “CCGATTAACATCAAGGGAAAATATGATGTTAATCGGGTCTTGATTCGCTTGACGCTGCTG”, the binding signal in experiment [1] amounted to 3.77 z-score; in experiment [2] it was 7.5 z-score; in experiment [3], 8.19 z-score; in experiment [4] it was 4.43 z-score; in experiment [5], 1.66 z-score; in experiment [6], 4.44 z-score.
Take “CCGATTAACATCACATTTCCCCATGATGTTAATCGGGTCTTGATTCGCTTGACGCTGCTG”: the binding signal in experiment [1] amounted to 4.9 z-score; in experiment [2], 6.14 z-score; in experiment [3], 8.95 z-score; in experiment [4] it was 7.21 z-score; in experiment [5], 2.25 z-score; in experiment [6] it was 3.87 z-score.
Consider “CCGATTAACATCAGGGGAAGAAATGATGTTAATCGGGTCTTGATTCGCTTGACGCTGCTG”, for which the binding signal is 4.46 z-score in experiment [1]; 5.99 z-score in experiment [2]; 6.85 z-score in experiment [3]; 8.71 z-score in experiment [4]; 6.53 z-score in experiment [5]; 4.68 z-score in experiment [6].
With “CCGATTAACATCAGTATTCCCCATGATGTTAATCGGGTCTTGATTCGCTTGACGCTGCTG”, the binding signal in experiment [1] amounted to 6.37 z-score; in experiment [2] it was 7.73 z-score; in experiment [3], 6.79 z-score; in experiment [4], 7.15 z-score; in experiment [5], 4.54 z-score; in experiment [6], 5.32 z-score.
As for “CCGATTAACATCAGGGAAGTACATGATGTTAATCGGGTCTTGATTCGCTTGACGCTGCTG”, the binding signal in experiment [1] came to 1.18 z-score; in experiment [2] it was 1.34 z-score; in experiment [3] it was 1.35 z-score; in experiment [4] it was 1.54 z-score; in experiment [5], 9.23 z-score; in experiment [6], 2.86 z-score.
For “CCGATTAACATCACAGATTTCCCTGATGTTAATCGGGTCTTGATTCGCTTGACGCTGCTG”, the binding signal in experiment [1] stood at 3.88 z-score; in experiment [2] it was 5.4 z-score; in experiment [3], 7.17 z-score; in experiment [4] it was 4.93 z-score; in experiment [5], 2.66 z-score; in experiment [6] it was 4.24 z-score.
Consider “CCGATTAACATCACCATTTTCCCTGATGTTAATCGGGTCTTGATTCGCTTGACGCTGCTG”, for which the binding signal turned out to be 3.46 z-score in experiment [1]; 4.65 z-score in experiment [2]; 7.17 z-score in experiment [3]; 3.65 z-score in experiment [4]; 1.32 z-score in experiment [5]; 3.42 z-score in experiment [6].
On to “CCGATTAACATCAACATTTTCCCTGATGTTAATCGGGTCTTGATTCGCTTGACGCTGCTG”, for which the binding signal was determined as 3.52 z-score in experiment [1]; 5.79 z-score in experiment [2]; 8.32 z-score in experiment [3]; 4.91 z-score in experiment [4]; 1.62 z-score in experiment [5]; 3.41 z-score in experiment [6].
Regarding “CCGATTAACATCAAGGGGGGGCATGATGTTAATCGGGTCTTGATTCGCTTGACGCTGCTG”, the binding signal in experiment [1] is 4.34 z-score; in experiment [2] it was 4.38 z-score; in experiment [3], 2.83 z-score; in experiment [4] it was 4.6 z-score; in experiment [5], 3.45 z-score; in experiment [6] it was 4.09 z-score.
On to “CCGATTAACATCAACGTTTCCCCTGATGTTAATCGGGTCTTGATTCGCTTGACGCTGCTG”, for which the binding signal was 5.38 z-score in experiment [1]; 6.77 z-score in experiment [2]; 10.1 z-score in experiment [3]; 7.56 z-score in experiment [4]; 2.48 z-score in experiment [5]; 4.46 z-score in experiment [6].
Turning to “CCGATTAACATCAATTTTTTCCCTGATGTTAATCGGGTCTTGATTCGCTTGACGCTGCTG”, the binding signal in experiment [1] is 3.79 z-score; in experiment [2], 5.88 z-score; in experiment [3], 7.47 z-score; in experiment [4], 6.48 z-score; in experiment [5], 2.71 z-score; in experiment [6], 4.16 z-score.
On to “CCGATTAACATCAGATTATCCCCTGATGTTAATCGGGTCTTGATTCGCTTGACGCTGCTG”, for which the binding signal in experiment [1] was 5.35 z-score; in experiment [2] it was 6.05 z-score; in experiment [3], 6.87 z-score; in experiment [4], 5.37 z-score; in experiment [5], 2.63 z-score; in experiment [6], 4.98 z-score.
